Compounds with a hit are over-represented: about 2.5% of the library has one in this group of screens.
NSD2 inh = NSD2 (human) methyltransferase inhibition; inhibition, % at 12.5 µM; AID 743445; NSD2 peptide methylation, AlphaScreen, 120 min; O96028; 0.54% of 310,000 active; in the data active = inhibition above about 50%
Casp6 inh = inhibitors of human caspase-6; P55212; purified caspase-6, Z-VEID-R110 cleavage fluorescence; inhibition, % at 12.5 µM; 0.53% of 350,000 active; AID 686996;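 active = mean inhibition across replicates at least about 35%, with every replicate also reaching that limit, limit read from the data; inconclusive = only one of the two criteria met; inactive = neither criterion met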;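 note: 0% = median of neutral control wells and 100% = no fluorescence left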
Target sequence (P55212 24-179 limits assumed): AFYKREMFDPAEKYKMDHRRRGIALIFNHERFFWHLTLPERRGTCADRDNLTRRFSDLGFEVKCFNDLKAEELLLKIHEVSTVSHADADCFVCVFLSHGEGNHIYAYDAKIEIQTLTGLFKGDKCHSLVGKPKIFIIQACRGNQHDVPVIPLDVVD
Target sequence (P55212 194-293 limits assumed): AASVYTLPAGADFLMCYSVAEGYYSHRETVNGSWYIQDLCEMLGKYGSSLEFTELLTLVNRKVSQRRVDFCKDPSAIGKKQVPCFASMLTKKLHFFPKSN
RAD52 inh = RAD52 (human) annealing inhibition | inhibition, % at 18.7 µM | P43351 | recombinant RAD52 DNA annealing, FRET fluorescence | 0.46% of 360,000 active;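 active = every replicate showing at least 50% inhibition; inconclusive = mean inhibition at least 50% but not in every replicate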
AF4-AF9 inh = inhibitors of human MLL-AF4/AF9 interaction; P42568; inhibition, % at 10 µM; AID 651704; 0.47% of 350,000 active; AlphaScreen, biotin-AF4 peptide binding to FLAG-AF9;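 active = every replicate reaching a set inhibition limit, whatever the replicate mean, cut at about 25% in these data; inconclusive = mean inhibition reaches that limit but some replicates miss it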;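 note: 0% = plate neutral control median and 100% = total signal loss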
rRNA inh HTS = selective bacterial rRNA inhibition in E. coli | E. coli WT GFP vs humanized-ribosome RFP mutants, fluorescence, 24 h; stronger effect = lower value; DMSO median 0, no signal -100 | GFP signal change (wild-type ribosome), % (concentration not given with the values) | 1.6% of 350,000 active | AID 720706;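 active = significant combined selectivity score with lowered wild-type GFP, culture density cut under 30%, mutant RFP and density less affected; inactive = any of these conditions unmet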
Numbers without * were called inactive; ? = inconclusive; . = not tested or not shown; + = active, no number; ! = repeats disagree.

SMILES	NSD2 inh	Casp6 inh	RAD52 inh	AF4-AF9 inh	rRNA inh HTS
COc1cc(/C=C/C(=O)OCC(=O)N2CCC(Cc3ccccc3)CC2)ccc1O	2	0	-1	6	-32*
Nc1c(-c2ccccc2)c(CSc2nc3ccccc3[nH]2)nn1-c1ccc(Cl)cc1	-2	-1	-14	2	-19*
C[C@H](CO)N1C[C@H](C)[C@@H](CN(C)Cc2ccncc2)OCCCC[C@H](C)Oc2ccc(N(C)C)cc2C1=O	.	3	3	5	-2
CNC[C@@H]1Oc2c(NC(=O)C3CCCCC3)cccc2C(=O)N([C@@H](C)CO)C[C@H]1C	.	-2	3	3	-4
Cc1cc(=O)[nH]c(SCC(=O)Nc2ccc(C(=O)O)cc2)n1	1	1	4	-48	3
O=C(CCC(=O)Nc1ccc(Br)cc1)N/N=C/c1ccccc1O	-2	-2	-14	-2	-15*
CCOc1ccc2ccc(OCC)c(/C=N/n3cnnc3)c2c1	0	-3	2	-4	-27*
C[C@H](CO)N1C[C@H](C)[C@@H](CN(C)Cc2ccc3c(c2)OCO3)Oc2ncc(/C=C/c3ccccc3)cc2C1=O	.	2	16	26*	-2
CN(C)CC#Cc1ccc([C@@H]2[C@H](CO)N3CCCCN(C(=O)Nc4cc(F)ccc4F)C[C@@H]23)cc1	.	-1	51*	10	0
O=C(NNC(=O)c1cc(-c2ccccc2)nc2ccccc12)c1csc(N2CCOCC2)n1	-2	3	-13	-6	-37*
CCC(=O)Nc1ccc2c(c1)C(=O)N(C)C[C@@H](OC)[C@H](C)CN(Cc1ccccc1F)[C@H](C)CO2	.	-3	-10	7	-5
O=C(O)C(Cc1ccccc1)N1C(=O)/C(=C/C=C/c2ccco2)SC1=S (centres undefined)	+	91*	-283	0	14
O=C(O)c1cc(-c2ccco2)nn1-c1cccc(Cl)c1	29	46*	-29	1	18
C[C@H]1CN([C@@H](C)CO)C(=O)c2cccc(NS(=O)(=O)c3cn(C)cn3)c2O[C@@H]1CN(C)Cc1ccc(C(=O)Nc2ccccc2N)cc1	.	-5	-4	3	5
CCCc1nc2oc3ccccc3c(=O)c2c(=O)n1-c1ccccc1	1	4	-17	0	-30*
O=C(N/N=C/c1ccccc1C(F)(F)F)c1ccc(O)cc1	6	1	1	3	-29*
CCCC(=O)Nc1ccc2c(c1)OC[C@@H](C)N(Cc1cncnc1)C[C@@H](C)[C@H](OC)CN(C)C2=O	.	.	.	.	0
O=C(NCc1ccncc1)[C@H]1N[C@H]2c3ccc(/C=C/c4ccccc4)c(=O)n3C[C@H]2[C@@H]1CO	.	-4	-19	4	-2
CCNC(=O)Nc1ccc2c(c1)C(=O)N(C)[C@H]1CC[C@H](CC(=O)Nc3ccccc3)O[C@@H]1CO2	.	-2	1	-1	1
COc1ccc(NC(=O)Nc2ccc3c(c2)C(=O)N([C@H](C)CO)C[C@H](C)[C@H](CN(C)Cc2ccccc2)OCCCC[C@H](C)O3)cc1	.	-1	54*	8	-24
COC(=O)c1ccc(COc2ccc(C)cc2[N+](=O)[O-])o1	1	-1	-11	.	-24*
Cc1ccc(-c2csc(NCCn3c(-c4ccncc4)nc4cc(C(F)(F)F)ccc43)n2)cc1	.	1	-18	.	10
Cc1ccc(S(=O)(=O)N(C)C[C@@H]2OCCCC[C@H](C)Oc3ccc(NC(=O)NC4CCCCC4)cc3C(=O)N([C@H](C)CO)C[C@@H]2C)cc1	.	1	-6	-1	6
CN(C)CC(=O)Nc1ccc2c(c1)[C@H]1C[C@H](CC(=O)NCc3ccc(-c4ccccc4)cc3)O[C@H](CO)[C@H]1O2	.	1	62*	5	-9
CNC[C@H]1Oc2c(cccc2N(C)C)C(=O)N([C@@H](C)CO)C[C@H]1C	.	-3	-6	-3	3
SMILES	NSD2 inh	Casp6 inh	RAD52 inh	AF4-AF9 inh	rRNA inh HTS
C[C@H](CO)N1C[C@H](C)[C@@H](CN(C)Cc2ccncc2)Oc2ccc(NC(=O)CCN3CCOCC3)cc2CC1=O	.	-5	-15	3	1
CN(C)CCCN1c2ccccc2Sc2ccc3ccccc3c21	4	2	21	30*	-62
COc1cccc([C@@H]2CC=C(C(=O)O)[C@H](c3ccc(C)cc3)N2S(=O)(=O)c2ccc(C)cc2)c1	.	3	-9	-1	-19*
O=C(Nc1ncc([N+](=O)[O-])s1)c1ccc2c(c1)OCO2	28	29	-9	4	-26
O=C(Nc1nc(-c2ccccc2)ns1)c1cccs1	-3	0	-7	-9	-38*
Cc1[nH]c(SCC(=O)Nc2cc(S(C)(=O)=O)ccc2Cl)nc1Cc1ccccc1	2	-3	-23	8	-22*
Cc1nn(C)c(C(=O)Nc2ccn(C34CC5CC(CC(C5)C3)C4)n2)c1[N+](=O)[O-]	4	-3	-11	13	-32*
C[C@@H]1CN([C@@H](C)CO)C(=O)Cc2cc(N(C)C)ccc2O[C@@H]1CN(C)Cc1ccc(Cl)c(Cl)c1	.	2	1	43*	.
CN1C(=O)c2cc(NC(=O)c3ccc(C(F)(F)F)cc3)ccc2OC[C@@H]2O[C@@H](CC(=O)O)CC[C@@H]21	.	0	1	-1	8
O=C(Nc1ccn(Cc2c(F)c(F)cc(F)c2F)n1)c1ccc(COc2ccccc2Cl)cc1	-2	1	-17	0	-4
CC(C)(C)NC(=O)C(c1c[nH]c2ccccc12)N(C(=O)Cn1nnc(-c2ccc(Cl)cc2)n1)c1ccccc1F (centres undefined)	-1	.	.	.	.
Oc1c(N=Nc2nn[nH]n2)ccc2ccccc12	.	94*	-77	3	7
CCC(=O)N(CC)C1=C(O)c2ccccc2C(=O)C1=O	17	40*	-9	13	2
Oc1ccccc1C=NCCN=Cc1ccccc1O	15	-44	-4	-3	9
Cc1nc2oc3c(NCC4CCCO4)ncnc3c2c2c1COC(C)(C)C2 (centres undefined)	0	.	.	.	.
Cc1cc(OCC(=O)N(C)Cc2ccccc2)ccc1Cl	-5	3	-3	-3	-30*
CN(C)CC(=O)N1CCCCN2[C@H](C1)[C@@H](c1ccc(/C=C/c3ccccc3)cc1)[C@@H]2CO	.	1	58*	1	-2
Cc1ccc(N(C(=O)Nc2ccccc2)C2=NCCC2)cc1	-2	1	-15	-1	-9
Cc1[nH]c2ccccc2c1/C=N/NC(=S)NC(C)C	4	-7	-172	13	-47*

Screening results as filed in PubChem.
